Assay results published in the supplement of paper PMC12636033.
± gives the standard deviation of the averaged measurements. The full ranking holds about 33,000 sequences; the median of “E-score (rank enrichment, -0.5 to 0.5)” is about -0.0075, and the highest 2% start at about 0.23. Shown is part of a subset that was picked to be rich in the highest values.

Test system: WT Max(13-93) synthetic (M65Nle)
Assay: PBM 8-mer E-score (E-score (rank enrichment, -0.5 to 0.5)); higher = stronger preferential binding
Experimental: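 Protein binding microarray (universal PBM chip covering all 10-mers in fixed probe flanks) with chemically synthesized human Max(13-93) bHLH-LZ analogs (not full-length Max) bearing noncanonical residues (hArg, Tha, Aib, Nle at 65) and aromatic Cys staples. Read-out per 8-mer (and its reverse complement): E-score (rank-based enrichment, -0.5 to 0.5) and Z-score of median probe intensity.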

Point of comparison: GGAAGTAA, “PBM 8-mer E-score” value 0.238 ± 0.048. Against it:
- GCATGCAC — within error, 0.277 ± 0.0097
- TCATGCAA — within error, 0.174 ± 0.02
- GCATGCAA — within error, 0.257 ± 0.029
- ACATGCAC — within error, 0.244 ± 0.065
- ACATGCAA — within error, 0.185 ± 0.073
- CCATGCAA — within error, 0.127 ± 0.083
- AAATGCGT — lower, 0.0113 ± 0.099
- CGCACTGA — lower, -0.179 ± 0.032
- ACTGTGTC — lower, -0.00876 ± 0.03
- GTCTGGCA — lower, -0.0283 ± 0.1
- ATAGACAA — lower, 0.1094 ± 0.00018
- ACCTCGAT — lower, -0.1167 ± 0.00076
- ATTCTAAG — lower, 0.0595 ± 0.006
- CTGATCCA — lower, 0.0725 ± 0.042
- CAGAGAAC — lower, -0.0299 ± 0.06
- TATGATCA — within error, 0.0122 ± 0.2
- AAACAGTT — lower, 0.0134 ± 0.022
- CCCCTATC — lower, -0.00604 ± 0.055
- GTCGGAGA — lower, -0.0989 ± 0.0099
- CCATGCTC — lower, 0.084 ± 0.019
- AAATGCAT — within error, 0.229 ± 0.035
- ACATGCCT — within error, 0.219 ± 0.077
- ACATGCTA — within error, 0.174 ± 0.035
- ACATGCAT — within error, 0.302 ± 0.039
- ACATGCTC — within error, 0.272 ± 0.0055
- AGTCTGGC — lower, -0.226 ± 0.12
- GTAGCACA — lower, -0.0865 ± 0.011
- AAAAGTAA — lower, 0.157 ± 0.0098
- TGAAGTAA — lower, 0.119 ± 0.0048
- AGAAGTAA — lower, 0.154 ± 0.0017
- AAAAGTAC — lower, 0.155 ± 0.029
- TAAAGTAA — lower, 0.05 ± 0.016
- GAAAGTAA — within error, 0.267 ± 0.032
- AAAAGTAT — within error, 0.237 ± 0.021
- CAAAGTAA — lower, 0.0802 ± 0.022
- GCCAATCA — lower, 0.0501 ± 0.062
- TAATCGAA — lower, 0.0693 ± 0.0042
- CCGAAAGA — lower, -0.0212 ± 0.033
- CCCGGGCA — lower, -0.273 ± 0.045
- AGGGAGTC — lower, -0.0877 ± 0.012
- CATCGGAA — lower, -0.106 ± 0.077
- AAGTTGGG — lower, -0.0303 ± 0.066
- CTGCACGC — within error, 0.167 ± 0.037
- ATGCACGC — within error, 0.26 ± 0.026
- ATGCACAC — within error, 0.239 ± 0.079
- ATGCACAA — within error, 0.14 ± 0.051
- ATGCACGA — within error, 0.172 ± 0.088
- ATGCACAG — lower, 0.108 ± 0.0019
- ACCTAGCT — lower, -0.036 ± 0.038
- CCAATCAC — lower, 0.158 ± 0.025
- GCAATCAC — lower, 0.0355 ± 0.036
- ACAATCAC — within error, 0.28 ± 0.016
- AACCAAGA — lower, 0.113 ± 0.036
- AGGGGGGG — lower, -0.162 ± 0.1
- TCAAATCA — lower, 0.0295 ± 0.016
- CACAACAA — within error, 0.17 ± 0.053
- AACAACAC — within error, 0.248 ± 0.025
- AACAACAA — within error, 0.222 ± 0.06
- CACAACAC — lower, 0.162 ± 0.014
- GACAACAC — lower, 0.025 ± 0.0086
- TACAACAA — within error, 0.245 ± 0.075
- AGCCGCTC — lower, -0.0773 ± 0.005
- AGGCACAC — lower, -0.00413 ± 0.014
- TATTAGCA — lower, 0.103 ± 0.035
- CCCCTCCA — within error, 0.186 ± 0.16
- AGTAACAT — lower, 0.165 ± 0.019
- CTAATATA — within error, 0.203 ± 0.012
- CTATAATA — lower, 0.125 ± 0.03
- ATAATATG — within error, 0.2169 ± 0.00097
- ACATAATA — within error, 0.288 ± 0.01
- GTATAATA — within error, 0.194 ± 0.011
- GCATAATA — within error, 0.195 ± 0.12
- ATAATACA — within error, 0.265 ± 0.036
- ATAATACG — within error, 0.179 ± 0.092
- ACATAATC — lower, 0.111 ± 0.029
- ATAATACC — within error, 0.203 ± 0.026
- ATAATATA — within error, 0.262 ± 0.069
- ATATAATA — within error, 0.256 ± 0.035
- AGCACAAT — lower, 0.0982 ± 0.029
- ATCGGCCA — lower, -0.199 ± 0.054
- AAGATGAA — lower, 0.0673 ± 0.0063
- AGTTCCTA — lower, -0.0137 ± 0.1
- CATTCCGA — lower, 0.0189 ± 0.04
- CGCTCCAG — lower, -0.224 ± 0.12
- ATACTCCC — lower, 0.0233 ± 0.061
